# Test results reported in PubChem BioAssay AID1851 (National Center for Advancing Translational Sciences (NCATS), 2009).
# Screen size: about 16,000 compounds; about 2,600 (16%) were called active. Not shown: some 20% with an inconclusive outcome. A selection follows. Unmarked numbers belong to inactive results. Calls follow the shape of the dose curve; as a rule, active = well fitted curve in the direction sought with a large enough effect; inconclusive = small, poorly fitted or top-dose-only effect, or effect the other way; inactive = no such curve, though single readings can be large or run the other way.
# Biological target: Cytochrome P450 2D6 (Homo sapiens) (UniProt P10635)
# Test: Cytochrome panel assay with activity outcomes
# Settings: recombinant CYP, pro-luciferin dealkylation, luminescence, p450-cyp2d6; series mostly up to 57.1 µM; activity, negative = inhibition: at the top concentration
# % is scaled to controls: 0 for no effect and ±100 for the full control effect.
# Sequence of Cytochrome P450 2D6 (Homo sapiens) (P10635 whole entry, looked up): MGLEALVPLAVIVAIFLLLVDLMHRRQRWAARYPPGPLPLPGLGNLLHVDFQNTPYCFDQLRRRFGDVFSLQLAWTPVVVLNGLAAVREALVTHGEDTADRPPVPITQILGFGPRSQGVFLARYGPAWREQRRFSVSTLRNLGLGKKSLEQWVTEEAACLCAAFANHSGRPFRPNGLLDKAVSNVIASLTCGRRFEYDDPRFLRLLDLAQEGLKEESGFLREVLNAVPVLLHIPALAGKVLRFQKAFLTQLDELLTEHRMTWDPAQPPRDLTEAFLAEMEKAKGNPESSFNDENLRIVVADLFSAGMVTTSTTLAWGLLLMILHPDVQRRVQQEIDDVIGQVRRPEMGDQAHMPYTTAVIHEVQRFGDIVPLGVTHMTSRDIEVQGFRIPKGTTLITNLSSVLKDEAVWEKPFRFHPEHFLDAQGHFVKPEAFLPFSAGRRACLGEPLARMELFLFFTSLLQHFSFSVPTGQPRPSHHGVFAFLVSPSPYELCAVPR
SMILES,"activity, negative = inhibition",AC50
O=C(Cn1c(SCC(=O)N2CCc3ccccc3C2)nc2ccccc21)NC1CCCC1,,25.1 µM (active)
Cc1nc2cnc(N(C)C)nc2n(CCc2ccccc2)c1=O,-7.01%,
O=C(CSCc1cccc(Br)c1)N/N=C/c1ccc2c(c1)OCO2,,2 µM (active)
CN(C)C(=O)c1ccc(-c2cc(N(C)Cc3ccco3)ncn2)cc1,-13.6%,
COc1ccc(COC(=O)N/N=C2/C[C@@H](O)[C@@H](O)[C@@H]3[C@H]4C(=O)N(c5ccc(F)cc5F)C(=O)[C@@H]4CC[C@H]23)cc1,-14.9% [at 11.4 µM],
CC(C)(C)S(=O)(=O)c1cnc2c(-c3ccc(F)cc3)cnn2c1N,-6.59%,
O=c1c2ccccc2nnn1CSc1nnc(COc2ccc(Cl)cc2)n1Cc1ccco1,-20.5%,
Cn1cc(-c2nc3cnc(N4CCNCC4)nc3n(C3CC3)c2=O)c2ccccc21,-14.8%,
CNc1ncnc2c1ncn2[C@@H]1O[C@H](CO)[C@@H](O)[C@@H]1O,4.56% [at 25.6 µM],
O=C(N/N=C1/C[C@@H](O)[C@@H](O)[C@@H]2[C@H]3C(=O)N(c4ccc(F)cc4F)C(=O)[C@@H]3CC[C@H]12)OCc1ccccc1,-17.3% [at 11.4 µM],
CCn1c(=O)c2c(nc3n2CCS3)n(C)c1=O,4.82%,
CCN(CC)S(=O)(=O)c1ccc(OC)c(NC(=O)c2cc([N+](=O)[O-])ccc2Cl)c1,7.36%,
N#Cc1cccc(-c2nc(Nc3ccccc3)c3ccccc3n2)c1,9.28%,
O=C(Nc1cccn(Cc2ccc(F)cc2)c1=O)NC1CCCCC1,-13.3%,
Cn1cccc1C(=O)N1CCC2(CCCN(Cc3ccncc3)C2)CC1,,7.94 µM (active)
CN(CCc1ccc(Cl)c(Cl)c1)CCN1CCCCCC1,,0.126 µM (active)
O[C@H](CNc1ccccn1)c1ccccc1,,1.58 µM (active)
O=[N+]([O-])c1cccc(/C(=N/N=C/c2ccccc2Br)C23CN4CN(CN(C4)C2)C3)c1,-6.29%,
O=C(c1cccc(F)c1)N1CCC2(CC1)CCN(c1ccncc1)CC2,,20 µM (active)
O=C(NCc1ccccc1)C(c1ccc(F)cc1)N(Cc1ccco1)C(=O)c1ccccn1 (stereo not given),-23.4%,
CCN1C(=O)[C@H]2[C@H]3[C@H](O)[C@H](O)C/C(=N/OCC[C@H]4C=C[C@H](OC(C)=O)[C@@H](COC(C)=O)O4)[C@@H]3CC[C@@H]2C1=O,-11.1% [at 11.4 µM],
Cc1ccc(S(=O)(=O)CC#CCOC(=O)c2ccc([N+](=O)[O-])cc2)cc1,,12.6 µM (active)
COc1ccc(OCCNS(=O)(=O)c2ccc3oc4ccccc4c3c2)cc1,-2.58%,
CCCCSc1nnc(-c2cc3c(C(F)(F)F)nn(C)c3s2)n1C,-3.58%,
Cc1c(C)c2c(c(C)c1O)CC[C@@](C)(C(=O)O)O2,0.454% [at 25.6 µM],
